Data published in PubChem BioAssay (EPA / NIEHS).
Inconclusive results are not listed. Calls of active or inactive are those of the source. The calls were made as follows: active = hit-call score of the fitted dose curve at least 0.9, where 1 is the maximum; inconclusive = response in the unintended direction; inactive = score below 0.9.

Columns and labels:
[1] = molecular target: rat Serotonin, 5-Hydroxytryptamine Receptor 1 (5HT1), Non-Selective Binding, Htr1a (gene 24473) (UniProt P19327); experiment: NVS_GPCR_r5HT1_NonSelective: NovaScreen (NVS) G Protein-Coupled Receptor Assay for rat Serotonin, 5-Hydroxytryptamine Receptor 1 (5HT1), Non-Selective Binding (AID 2283286)
Sequence of rat Serotonin, 5-Hydroxytryptamine Receptor 1 (5HT1), Non-Selective Binding, Htr1a (gene 24473) (P19327 whole entry, looked up): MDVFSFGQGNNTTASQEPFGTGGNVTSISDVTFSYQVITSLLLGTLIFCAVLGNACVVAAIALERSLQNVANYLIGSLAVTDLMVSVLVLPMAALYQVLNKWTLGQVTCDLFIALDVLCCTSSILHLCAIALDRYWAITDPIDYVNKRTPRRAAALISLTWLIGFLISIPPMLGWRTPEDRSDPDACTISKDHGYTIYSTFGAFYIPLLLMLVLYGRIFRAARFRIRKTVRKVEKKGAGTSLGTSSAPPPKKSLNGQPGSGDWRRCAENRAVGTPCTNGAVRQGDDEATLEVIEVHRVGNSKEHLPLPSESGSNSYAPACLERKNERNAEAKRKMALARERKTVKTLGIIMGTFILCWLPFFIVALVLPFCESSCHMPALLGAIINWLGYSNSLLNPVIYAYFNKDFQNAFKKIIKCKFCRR
How it was run: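 Binding of a radioligand to rat cortex membranes is read by filtration and scintillation counting after 1 h. Compounds were screened at 25 uM in duplicate. Actives were then titrated to a top of 50 uM. DMSO is the baseline.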

[2] = molecular target: rat Adrenergic, Alpha 1, Non-selective Receptor (Adra1), Adra1a (gene 29412) (UniProt P43140); experiment: NVS_GPCR_rAdra1_NonSelective: NovaScreen (NVS) G Protein-Coupled Receptor Assay for rat Adrenergic, Alpha 1, Non-selective Receptor (Adra1) (AID 2283289)
Sequence of rat Adrenergic, Alpha 1, Non-selective Receptor (Adra1), Adra1a (gene 29412) (P43140 whole entry, looked up): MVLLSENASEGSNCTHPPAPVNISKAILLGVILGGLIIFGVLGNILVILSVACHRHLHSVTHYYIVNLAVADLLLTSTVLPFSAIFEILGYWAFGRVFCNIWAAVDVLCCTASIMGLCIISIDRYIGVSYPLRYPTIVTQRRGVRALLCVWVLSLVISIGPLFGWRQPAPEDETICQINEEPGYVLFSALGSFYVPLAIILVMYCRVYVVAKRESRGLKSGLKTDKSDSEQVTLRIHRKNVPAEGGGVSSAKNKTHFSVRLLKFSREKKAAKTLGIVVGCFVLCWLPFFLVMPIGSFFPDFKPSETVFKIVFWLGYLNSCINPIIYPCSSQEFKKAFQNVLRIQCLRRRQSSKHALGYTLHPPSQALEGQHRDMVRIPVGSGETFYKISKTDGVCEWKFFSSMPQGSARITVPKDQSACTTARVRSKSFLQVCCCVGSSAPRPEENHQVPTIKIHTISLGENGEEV
How it was run: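 Chemicals first screened in duplicate at 25 uM, then actives tested in concentration series up to 50 uM. Binding measured as displacement of radioligand from rat forebrain membrane receptors, 1 h, filtration with scintillation readout; DMSO baseline.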

[3] = molecular target: human Vasopressin 1A Receptor (V1A), AVPR1A (gene 552) (UniProt P37288); experiment: NVS_GPCR_hV1A: NovaScreen (NVS) G Protein-Coupled Receptor Assay for human Vasopressin 1A Receptor (V1A) (AID 2283284)
Sequence of human Vasopressin 1A Receptor (V1A), AVPR1A (gene 552) (P37288 whole entry, looked up): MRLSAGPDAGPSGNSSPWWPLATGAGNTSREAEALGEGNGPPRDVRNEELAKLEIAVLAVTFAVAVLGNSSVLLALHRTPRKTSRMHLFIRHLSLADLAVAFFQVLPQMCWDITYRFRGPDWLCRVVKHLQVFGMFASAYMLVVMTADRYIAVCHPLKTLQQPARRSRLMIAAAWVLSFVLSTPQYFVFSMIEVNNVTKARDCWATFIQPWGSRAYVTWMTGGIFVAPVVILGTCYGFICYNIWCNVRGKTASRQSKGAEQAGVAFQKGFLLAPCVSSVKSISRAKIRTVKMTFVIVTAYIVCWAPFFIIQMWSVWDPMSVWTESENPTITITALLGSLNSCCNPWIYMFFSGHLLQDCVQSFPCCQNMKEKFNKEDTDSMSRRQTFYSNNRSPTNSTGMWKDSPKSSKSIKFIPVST
How it was run: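 Single-concentration duplicate screen at 25 uM, with concentration-response follow-up (top 50 uM) for actives. The assay measured displacement of a radioligand from human platelet-derived receptor after 1.5 h, detected by filtration and scintillation counting.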

[4] = system: rabbit Platelet Activating Factor Receptor (PAF), gene 100354046; experiment: NVS_GPCR_rabPAF: NovaScreen (NVS) G Protein-Coupled Receptor Assay for rabbit Platelet Activating Factor Receptor (PAF) (AID 2283287)
How it was run: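 Rabbit platelet membrane preparation; radioligand displacement read by filter-based scintillation counting 1 h after dosing, loss of signal versus DMSO. Primary screen in duplicate at 25 uM, actives followed up in concentration series.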

[5] = system: 5-hydroxytryptamine receptor 2C (pig); experiment: NVS_GPCR_p5HT2C: NovaScreen (NVS) G Protein-Coupled Receptor Assay for pig Serotonin, 5-Hydroxytryptamine Receptor 2C (5HT2C) (AID 2283288)
How it was run: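 Radioligand displacement on membranes from pig choroid plexus, detected by filter scintillation counting after 1 h. Tested first at a single 25 uM in duplicate, then in concentration-response for actives; DMSO served as baseline.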

[6] = molecular target: human Neurokinin, NK2 Receptor, TACR2 (gene 6865) (UniProt P21452); experiment: NVS_GPCR_hNK2: NovaScreen (NVS) G Protein-Coupled Receptor Assay for human Neurokinin, NK2 Receptor (AID 2283278);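 also: actives reduce bound radioligand signal relative to DMSO baseline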
Sequence of human Neurokinin, NK2 Receptor, TACR2 (gene 6865) (P21452 whole entry, looked up): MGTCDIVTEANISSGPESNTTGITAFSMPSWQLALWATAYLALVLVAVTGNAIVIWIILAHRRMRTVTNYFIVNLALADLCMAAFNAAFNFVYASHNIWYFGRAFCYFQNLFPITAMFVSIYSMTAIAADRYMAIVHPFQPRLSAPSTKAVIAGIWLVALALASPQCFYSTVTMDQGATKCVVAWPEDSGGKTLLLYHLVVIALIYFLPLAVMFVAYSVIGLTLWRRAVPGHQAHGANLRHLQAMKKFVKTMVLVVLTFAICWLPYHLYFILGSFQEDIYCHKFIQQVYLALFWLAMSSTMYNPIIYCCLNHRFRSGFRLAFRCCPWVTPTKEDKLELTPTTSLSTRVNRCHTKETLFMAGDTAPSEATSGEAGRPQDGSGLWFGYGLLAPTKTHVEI
How it was run: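 Cell-free radioligand binding using receptor protein extracted from CHO cells; readings taken 4 hours after chemical dosing by filter-based scintillation counting. Primary screen ran single concentration (25 uM) in duplicate; actives followed up in concentration series, loss-of-signal versus DMSO baseline.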

[7] = molecular target: human Orphanin, Opioid Related Nociceptin Receptor 1 (ORL1), OPRL1 (gene 4987) (UniProt P41146); experiment: NVS_GPCR_hORL1: NovaScreen (NVS) G Protein-Coupled Receptor Assay for human Orphanin, Opioid Related Nociceptin Receptor 1 (ORL1) (AID 2283283)
Sequence of human Orphanin, Opioid Related Nociceptin Receptor 1 (ORL1), OPRL1 (gene 4987) (P41146 whole entry, looked up): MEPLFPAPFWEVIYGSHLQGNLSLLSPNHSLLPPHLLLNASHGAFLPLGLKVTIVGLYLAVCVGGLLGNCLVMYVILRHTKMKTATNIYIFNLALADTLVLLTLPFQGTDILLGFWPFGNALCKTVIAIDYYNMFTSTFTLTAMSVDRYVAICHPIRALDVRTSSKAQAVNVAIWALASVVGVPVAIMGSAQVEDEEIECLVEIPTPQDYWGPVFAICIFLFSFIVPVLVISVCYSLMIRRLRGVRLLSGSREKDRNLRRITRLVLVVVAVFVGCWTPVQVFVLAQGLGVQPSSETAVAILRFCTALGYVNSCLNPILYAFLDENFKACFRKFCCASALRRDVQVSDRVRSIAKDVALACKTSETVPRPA
How it was run: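 Cell-free binding using HEK293-derived receptor protein: radioligand displacement measured by filter scintillation 1 hour after dosing. Primary testing at 25 uM in duplicate, followed by singleton concentration series up to 50 uM; DMSO served as negative control.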

[8] = molecular target: human Thromboxane A2 Receptor (TXA2), TBXA2R (gene 6915) (UniProt P21731); experiment: NVS_GPCR_hTXA2: NovaScreen (NVS) G Protein-Coupled Receptor Assay for human Thromboxane A2 Receptor (TXA2) (AID 2283282);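 also: actives reduce bound radioligand signal relative to DMSO baseline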
Sequence of human Thromboxane A2 Receptor (TXA2), TBXA2R (gene 6915) (P21731 whole entry, looked up): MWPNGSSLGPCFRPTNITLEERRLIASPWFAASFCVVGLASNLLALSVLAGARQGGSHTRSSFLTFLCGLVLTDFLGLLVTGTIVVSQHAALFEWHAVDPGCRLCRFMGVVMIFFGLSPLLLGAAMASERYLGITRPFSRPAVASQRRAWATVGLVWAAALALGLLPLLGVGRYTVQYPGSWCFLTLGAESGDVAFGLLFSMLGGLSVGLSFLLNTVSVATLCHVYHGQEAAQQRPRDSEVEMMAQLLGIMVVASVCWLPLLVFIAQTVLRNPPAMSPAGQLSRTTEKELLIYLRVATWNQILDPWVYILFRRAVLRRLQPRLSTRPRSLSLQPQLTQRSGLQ
How it was run: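 Filter scintillation counting of bound radioligand, human platelet protein, 1 h exposure. Single-concentration duplicates (25 uM) first, concentration-response follow-up for actives. Binding loss scored against DMSO baseline.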

[9] = molecular target: mouse Cholecystokinin, CCK1 Receptor (CCKA), Cckar (gene 12425) (UniProt O08786); experiment: NVS_GPCR_mCCKAPeripheral: NovaScreen (NVS) G Protein-Coupled Receptor Assay for mouse Cholecystokinin, CCK1 Receptor (CCKA) (AID 2283285)
Sequence of mouse Cholecystokinin, CCK1 Receptor (CCKA), Cckar (gene 12425) (O08786 whole entry, looked up): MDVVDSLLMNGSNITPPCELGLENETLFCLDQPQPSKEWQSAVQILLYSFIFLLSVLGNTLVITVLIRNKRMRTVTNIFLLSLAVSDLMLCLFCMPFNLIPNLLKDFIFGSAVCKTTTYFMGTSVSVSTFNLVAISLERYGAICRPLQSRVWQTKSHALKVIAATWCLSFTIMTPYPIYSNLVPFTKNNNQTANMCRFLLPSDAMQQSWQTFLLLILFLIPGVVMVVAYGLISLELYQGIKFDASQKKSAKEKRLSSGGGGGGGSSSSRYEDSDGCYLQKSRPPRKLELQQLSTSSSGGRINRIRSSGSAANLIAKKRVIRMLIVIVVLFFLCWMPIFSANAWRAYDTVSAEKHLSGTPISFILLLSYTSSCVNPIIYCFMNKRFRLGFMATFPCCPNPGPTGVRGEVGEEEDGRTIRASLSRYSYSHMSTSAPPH
How it was run: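 Chemicals were first screened in duplicate at 25 uM, with those meeting threshold (e.g., 30% inhibition) retested in singleton concentration series to 50 uM maximum. Binding of radioligand to mouse pancreatic membranes was read after 2 h by filtration and scintillation counting.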

[10] = molecular target: human Neurotensin Receptor (NTS), NTSR1 (gene 4923) (UniProt P30989); experiment: NVS_GPCR_hNTS: NovaScreen (NVS) G Protein-Coupled Receptor Assay for human Neurotensin Receptor (NTS) (AID 2283279)
Sequence of human Neurotensin Receptor (NTS), NTSR1 (gene 4923) (P30989 whole entry, looked up): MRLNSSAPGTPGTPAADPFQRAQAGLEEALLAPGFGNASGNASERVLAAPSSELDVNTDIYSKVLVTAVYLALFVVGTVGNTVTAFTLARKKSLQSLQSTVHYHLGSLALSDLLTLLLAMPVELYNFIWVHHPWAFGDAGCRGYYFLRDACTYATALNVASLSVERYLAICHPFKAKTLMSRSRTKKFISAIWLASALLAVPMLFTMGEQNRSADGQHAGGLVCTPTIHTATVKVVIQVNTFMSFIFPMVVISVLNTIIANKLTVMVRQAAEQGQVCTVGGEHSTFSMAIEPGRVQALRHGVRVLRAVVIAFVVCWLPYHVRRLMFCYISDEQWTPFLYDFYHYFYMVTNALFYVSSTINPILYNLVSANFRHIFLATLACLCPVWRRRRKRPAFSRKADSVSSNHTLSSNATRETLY
How it was run: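 Compounds competed with a radiolabelled ligand for binding to CHO-derived human neurotensin receptor; bound signal counted after filtration, 1 h. Screened first at a single concentration of 25 uM in duplicate, then concentration series to 50 uM maximum for actives.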

Compound: COc1cccc([C@H](O)C2CCN(CCc3ccc(F)cc3)CC2)c1OC
- AC50 [1]: 25 µM (active)

Compound: COc1ccc2cc(S(=O)(=O)N[C@H](CC(=O)N[C@H](Cc3ccc(CN4[C@H](C)CCC[C@@H]4C)cc3)C(=O)N(C)C(C)C)c3ccc4c(c3)OCO4)ccc2c1
- AC50 [2]: 15.7 µM (active)

Compound: Cc1occc1C(=O)Nc1ccc(C(=O)N2CCC(F)(F)/C(=C\C(=O)N3CCC(N4CCCCC4)CC3)c3ccccc32)cc1
- AC50 [3]: 0.00237 µM (active)
- AC50 [4]: 2.76 µM (active)
- outcome [5]: inactive
- AC50 [2]: 6.08 µM (active)

Compound: O=c1[nH]sc2ccccc12
- AC50 [6]: 0.38 µM (active)
- AC50 [7]: 3.2 µM (active)
- AC50 [1]: 40.4 µM (active)

Compound: Clc1cc(Cl)c2c(c1)N=C1CCCCCN1C2
- AC50 [2]: 6.44 µM (active)

Compound: CO[C@H]1/C=C/O[C@@]2(C)Oc3c(C)c(O)c4c(O)c(c(/C=N/N5CCN(C)CC5)c(O)c4c3C2=O)NC(=O)/C(C)=C\C=C\[C@H](C)[C@H](O)[C@@H](C)[C@@H](O)[C@@H](C)[C@H](OC(C)=O)[C@@H]1C
- outcome [8]: inactive

Compound: Oc1ccc2ccccc2c1
- AC50 [5]: 9.86 µM (active)

Compound: CCOC(=O)O[C@H](C)OC(=O)c1ccc2c(c1)cc(C(=O)NC1CCN(C(C)C)CC1)n2Cc1cc(-c2ccc(Cl)s2)on1
- AC50 [6]: 3.38 µM (active)
- AC50 [8]: 23.6 µM (active)
- AC50 [7]: 4.46 µM (active)
- AC50 [9]: 22.9 µM (active)
- AC50 [4]: 17.3 µM (active)
- AC50 [5]: 21.3 µM (active)
- AC50 [2]: 33.1 µM (active)

Compound: CCCCCCCCCCCC[N+](C)(C)C
- AC50 [6]: 18.6 µM (active)
- AC50 [10]: 11.7 µM (active)
- outcome [3]: inactive
- AC50 [9]: 20.6 µM (active)
- AC50 [4]: 9.15 µM (active)
- AC50 [5]: 25 µM (active)

Compound: CC[C@@H]1C[C@H](N(Cc2cc(C(F)(F)F)cc(C(F)(F)F)c2)C(C)=O)c2cc(C(F)(F)F)ccc2N1C(=O)OC(C)C
- outcome [1]: inactive
- outcome [4]: inactive

Compound: c1ccc2n[nH]nc2c1
- outcome [5]: inactive

Compound: CCN(Cc1cccnc1)C(=O)c1cccc(Cl)c1[C@]1(C)C(=O)N(Cc2ccc(OC)cc2OC)c2ccc(Cl)cc21
- AC50 [8]: 6.61 µM (active)
- outcome [3]: inactive
- AC50 [4]: 1.68 µM (active)
- AC50 [2]: 11.4 µM (active)
